According to PubChem BioAssay (Tox21):
Inconclusive results are not listed. The source made the active and inactive calls. Unless noted, calls follow the shape of the dose curve; as a rule, active = well fitted curve in the direction sought with a large enough effect in the repeat runs; inconclusive = weak or mixed curves; inactive = no such curve, though single readings can be large; an effect the other way counts as inactive or inconclusive.

Tests used:
[1] = qHTS assay to identify small molecule agonists of the NFkB signaling pathway - cell viability counter screen (AID 1159515; calls by dose curve; also: series mostly up to about 61 µM; nearly all actives have a fitted effect of over 55% in size)
Outline: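 Cells are seeded (2,000 NFkB-bla ME-180 per well), rested overnight, and dosed with DMSO-dissolved compounds for 5 hr at 37 C. Viability is then read by CellTiter-Glo luminescence after 30 min at room temperature.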

[2] = qHTS assay to identify small molecule agonists of the endoplasmic reticulum stress response signaling pathway (AID 1159516; active = well fitted activation curve with a large enough effect in the signal ratio in the repeat runs, not every such curve was filed as active; the % refers to the signal ratio)
Outline: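 Cells are seeded at 1,500 per well and incubated overnight. Compounds in DMSO are added for 5 hr at 37 C, then beta-lactamase FRET substrate for 2 hr at room temperature, and fluorescence at 460 and 530 nm is measured.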

[3] = qHTS assay to identify small molecule agonists of the endoplasmic reticulum stress response signaling pathway - cell viability counter screen (AID 1159517; calls by dose curve;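 also: HeLa cells carrying an ER stress response element beta-lactamase reporter; series mostly up to about 61 µM; nearly all actives have a fitted effect of over 50% in size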)
Outline: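 In parallel with the ESRE reporter read, cytotoxicity was scored by CellTiter-Glo luminescence (30 min, room temperature) on HeLa ESRE-bla cells dosed for 5 hr.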

[4] = qHTS assay to identify small molecule antagonists of the retinoid-related orphan receptor gamma (ROR-gamma) signaling pathway - cell viability counter screen (AID 1159520); also: nearly all actives have a fitted effect of over 50% in size
Outline: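 Tet-on ROR gamma CHO cells were given compounds for 2 hr, then doxycycline hyclate at 1 uM final, and incubated 16 hr at 37 C. Viability was measured as ATP content by CellTiter-Glo luminescence.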

[5] = target: Nuclear receptor ROR-gamma (Homo sapiens) (UniProt P51449); experiment: qHTS assay to identify small molecule antagonists of the retinoid-related orphan receptor gamma (ROR-gamma) signaling pathway (AID 1159521;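 also: CHO cells with doxycycline inducible ROR-gamma driving an RORE luciferase reporter; top concentration of the series differs between compounds; nearly all actives have a fitted effect of over 50% in size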)
Outline: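 Tet-on ROR-gamma CHO cells with ROR response element-luciferase reporter; compounds added 2 hr before 1 uM doxycycline induction, then 16 hr at 37 C. Antagonism scored as decreased ONE-Glo luminescence.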

[6] = qHTS assay to identify small molecule agonists of the AP-1 signaling pathway - cell viability counter screen (AID 1159525; calls by dose curve; also: nearly all actives have a fitted effect of over 55% in size)
Outline: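 Same-well cytotoxicity counter screen of the Tox21 10K library in ME-180 cells. The readout is ATP-dependent luminescence after 5 h compound treatment. Data are normalised to DMSO and tetra n-octyl ammonium bromide controls.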

[7] = qHTS assay to identify small molecule agonists of the AP-1 signaling pathway (AID 1159526; calls by dose curve)
[8] = target: Retinoic acid receptor RXR-alpha (Homo sapiens) (UniProt P19793); experiment: qHTS assay to identify small molecule agonists of the RXR signaling pathway (AID 1159527; calls by dose curve; also: nearly all actives have a fitted effect of over 35% in size)
Chain of Retinoic acid receptor RXR-alpha (Homo sapiens) (P19793 whole entry, looked up): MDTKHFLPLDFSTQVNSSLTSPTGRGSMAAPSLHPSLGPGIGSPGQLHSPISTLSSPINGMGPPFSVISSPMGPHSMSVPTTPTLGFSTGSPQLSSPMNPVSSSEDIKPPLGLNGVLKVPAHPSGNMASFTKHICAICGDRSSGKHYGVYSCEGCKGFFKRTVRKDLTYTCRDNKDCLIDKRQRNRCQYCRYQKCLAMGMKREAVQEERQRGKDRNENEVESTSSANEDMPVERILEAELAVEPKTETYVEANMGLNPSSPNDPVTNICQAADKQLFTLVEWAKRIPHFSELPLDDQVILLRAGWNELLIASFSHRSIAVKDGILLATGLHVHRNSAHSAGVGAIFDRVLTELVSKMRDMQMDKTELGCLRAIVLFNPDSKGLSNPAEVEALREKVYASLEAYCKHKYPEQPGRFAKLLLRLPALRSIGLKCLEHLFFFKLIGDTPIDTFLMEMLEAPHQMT
Outline: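 GeneBLAzer RXR-alpha-UAS-bla HEK 293T cells in 2% charcoal-stripped FBS medium were exposed to compounds for 16 hr at 37 C in agonist mode. Beta-lactamase reporter read as 460/530 nm FRET ratio after 2 hr substrate loading.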

[9] = qHTS assay to identify small molecule agonists of the RXR signaling pathway - cell viability counter screen (AID 1159529); also: series mostly up to about 77 µM; nearly all actives have a fitted effect of over 50% in size
Outline: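 RXR-alpha-UAS-bla HEK 293T cells in medium with 2% charcoal-stripped FBS were pre-incubated 5 hr, then compound-treated 16 hr at 37 C. Viability was read by CellTiter-Glo luminescence in the same wells as the beta-lactamase assay, with tetraoctyl ammonium bromide as positive control.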

[10] = qHTS assay to identify small molecule antagonists of the retinoid acid receptor (RAR) signaling pathway - cell viability counter screen (AID 1159551); also: nearly all actives have a fitted effect of over 35% in size
Outline: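 Cells (C3RL4) are plated, incubated overnight, dosed with compound in DMSO, then given retinol at 1 uM final. After 6 h at 37 C, CellTiter-Glo is added and luminescence read following 30 min at room temperature.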

[11] = qHTS assay to identify small molecule antagonists of the retinoic acid receptor (RAR) signaling pathway (AID 1159552; also: nearly all actives have a fitted effect of over 50% in size)
Outline: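 Retinol signaling pathway inhibitors screened in C3RL4 RARE-luciferase reporter cells seeded overnight at 37 C, then compounds added with 1 uM (final) retinol as pathway substrate. After 6 hr at 37 C, luciferase luminescence read after 30 min at room temperature.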

[12] = qHTS assay to identify small molecule agonists of the retinoic acid receptor (RAR) signaling pathway (AID 1159553)
Outline: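 Seed C3RL4 reporter cells at 1,000 per well and incubate overnight at 37 C. Add compounds in DMSO, incubate 6 hr. Add luciferase reagent, wait 30 min at room temperature, read luminescence.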

[13] = target: Luciferin 4-monooxygenase (Photinus pyralis) (UniProt P08659); experiment: qHTS assay to identify small molecule inhibitors of firefly luciferase (AID 1224835); also: series mostly up to about 120 µM; nearly all actives have a fitted effect of over 25% in size
Chain of Luciferin 4-monooxygenase (Photinus pyralis) (P08659 whole entry, looked up): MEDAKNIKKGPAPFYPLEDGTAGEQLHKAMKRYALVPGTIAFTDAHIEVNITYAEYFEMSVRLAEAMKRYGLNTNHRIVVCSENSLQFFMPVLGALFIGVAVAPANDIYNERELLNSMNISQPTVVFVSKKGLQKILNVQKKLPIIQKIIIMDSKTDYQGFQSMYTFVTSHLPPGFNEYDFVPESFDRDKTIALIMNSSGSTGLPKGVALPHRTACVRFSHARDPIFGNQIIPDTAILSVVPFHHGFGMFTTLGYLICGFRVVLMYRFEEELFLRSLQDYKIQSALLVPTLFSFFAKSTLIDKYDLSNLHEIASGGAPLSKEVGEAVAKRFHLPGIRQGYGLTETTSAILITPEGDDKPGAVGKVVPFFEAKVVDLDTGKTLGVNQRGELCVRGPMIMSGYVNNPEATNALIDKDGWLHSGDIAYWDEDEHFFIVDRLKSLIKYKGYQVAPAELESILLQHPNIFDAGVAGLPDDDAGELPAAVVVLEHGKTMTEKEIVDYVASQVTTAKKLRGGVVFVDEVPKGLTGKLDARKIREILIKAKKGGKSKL
Outline: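 Biochemical qHTS: compounds run as interplate titrations against purified firefly enzyme, with D-luciferin and ATP each at its KM concentration. Light output recorded by CCD imaging.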

[14] = qHTS assay to identify small molecule agonists of the constitutive androstane receptor (CAR) signaling pathway - cell viability counter screen (AID 1224836); also: series mostly up to about 92 µM; nearly all actives have a fitted effect of over 45% in size
Outline: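 HepG2 cells stably carrying hCAR and a CYP2B6-2.2kb reporter; 15-concentration compounds plus PK11195 (final 0.75 uM), 23 hr at 37 C/5% CO2. Viability read by CellTiter-Fluor fluorescence.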

[15] = qHTS assay to identify small molecule antagonists of the constitutive androstane receptor (CAR) signaling pathway - cell viability counter screen (AID 1224837); also: series mostly up to about 92 µM; nearly all actives have a fitted effect of over 45% in size
Outline: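 Viability was measured with CellTiter-Fluor in a HepG2 line carrying stably transfected hCAR and a CYP2B6-2.2kb construct. Cells were exposed for 23 hr at 37 C to 15 compound concentrations with 50 nM CITCO as agonist.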

[16] = target: Nuclear receptor subfamily 1 group I member 3 (Homo sapiens) (UniProt Q14994); experiment: qHTS assay to identify small molecule antagonists of the constitutive androstane receptor (CAR) signaling pathway (AID 1224838);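 also: HepG2 cells stably expressing hCAR with CYP2B6 luciferase reporter stimulated by CITCO; nearly all actives have a fitted effect of over 40% in size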
Chain of Nuclear receptor subfamily 1 group I member 3 (Homo sapiens) (Q14994 whole entry, looked up): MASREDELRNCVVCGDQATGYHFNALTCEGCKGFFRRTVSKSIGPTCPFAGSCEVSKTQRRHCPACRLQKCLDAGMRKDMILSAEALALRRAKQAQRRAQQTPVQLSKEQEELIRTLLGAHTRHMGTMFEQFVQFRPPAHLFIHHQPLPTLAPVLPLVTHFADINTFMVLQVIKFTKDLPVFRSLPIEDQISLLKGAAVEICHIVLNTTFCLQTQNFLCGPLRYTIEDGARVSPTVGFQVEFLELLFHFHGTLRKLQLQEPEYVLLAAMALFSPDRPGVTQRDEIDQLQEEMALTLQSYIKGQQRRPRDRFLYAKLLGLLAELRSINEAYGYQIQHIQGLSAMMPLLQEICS
Outline: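 Antagonist mode used CITCO at a final 50 nM to activate CAR in human hepatoma HepG2 cells carrying stable hCAR and a 2.2 kb CYP2B6 promoter-luciferase construct. Compounds were tested at 15 concentrations over 24 h, with luminescence as the end point.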

[17] = target: Nuclear receptor subfamily 1 group I member 3 (Homo sapiens) (UniProt Q14994); experiment: qHTS assay to identify small molecule agonists of the constitutive androstane receptor (CAR) signaling pathway (AID 1224839); also: series mostly up to about 92 µM; nearly all actives have a fitted effect of over 15% in size
Outline: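 HepG2 cells stably co-transfected with hCAR and a CYP2B6-2.2kb luciferase reporter; compounds at 15 concentrations with 0.75 uM PK11195 present. After 24 hr at 37 C, luciferase read by ONE-Glo luminescence.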

[18] = qHTS assay to identify small molecule antagonists of the estrogen related receptor signaling pathway with the pleiotropic PPARgamma coactivator (PGC) from Tox21 10K library - cell viability counter screen (AID 1224840; active = well fitted cell-killing curve with a large enough effect in the repeat runs, not every such curve was filed as active; also: nearly all actives have a fitted effect of over 40% in size)
Outline: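 Multiplexed viability counter screen in the PGC/ERR cell line: cells treated with DMSO-dissolved compounds for 17.5 hours at 37 C, then viability measured as CellTiter-Fluor fluorescence.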

[19] = qHTS assay to identify small molecule antagonists of the vitamin D receptor (VDR) signaling pathway - cell viability counter screen (AID 743225); also: nearly all actives have a fitted effect of over 50% in size
Outline: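 VDR-UAS-bla HEK 293T cells were plated and incubated 4 h at 37C, then dosed with compound plus 3 nM (final) 1-alpha,25-dihydroxyvitamin D3 for 16 h. After the 2 h beta-lactamase read, viability in the same wells was read as CellTiter-Glo luminescence after 30 min at room temperature.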

[20] = qHTS assay to identify small molecule antagonists of the estrogen related receptor (ERR) signaling pathway from Tox21 library - cell viability counter screen (AID 1224834); also: nearly all actives have a fitted effect of over 30% in size
Outline: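 ERR cells, 2,000/well; 6 h settle at 37 C/5% CO2; pin-tool compound transfer in DMSO; 17.5 h at 37 C; CellTiter-Fluor, 30 min; fluorescence intensity.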

Measured: Potency

COC(C)(C)CC(C)=O
not listed: [19] | [20]
inactive: all other assays above

Clc1ccc2c(c1)Nc1ccccc1S2
not listed: [17] | [20]
inactive: all other assays above

CC1(C)C(=O)C(C)(C)C1=O
not listed: [12]
inactive: all other assays above

CCCCN=C(N)N=C(N)N
not listed: [12]
inactive: all other assays above

CN(C)CCC[C@@]1(c2ccc(F)cc2)OCc2cc(C#N)ccc21
not listed: [17] | [20]
inactive: all other assays above

N=C(N)S(=O)O
not listed: [14] | [16] | [17]
inactive: all other assays above

Cc1cc(=O)oc2cc(O[C@@H]3SC[C@@H](O)[C@H](O)[C@H]3O)ccc12
not listed: [12] | [17]
inactive: all other assays above

CC(O)CCCCn1c(=O)c2c(ncn2C)n(C)c1=O (centres undefined)
not listed: [17] | [19] | [20]
inactive: all other assays above
